# Screening data from PubChem.
# Hits are enriched below; roughly 1.9% of the tested compounds scored in any of these assays.
# MOR-DOR ag – agonists of human mu-delta opioid receptor heterodimerization; activation, % at 9.3 µM; AID 504326; cells, OPRM1-OPRD1 heterodimerization, luminescence; actives 0.3% (n = 340,000); P35372+P41143; in the data active = activation above about 18%;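 also: 0% = vehicle-treated cells and 100% = reference agonist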
# Target sequence (P35372 whole entry, looked up): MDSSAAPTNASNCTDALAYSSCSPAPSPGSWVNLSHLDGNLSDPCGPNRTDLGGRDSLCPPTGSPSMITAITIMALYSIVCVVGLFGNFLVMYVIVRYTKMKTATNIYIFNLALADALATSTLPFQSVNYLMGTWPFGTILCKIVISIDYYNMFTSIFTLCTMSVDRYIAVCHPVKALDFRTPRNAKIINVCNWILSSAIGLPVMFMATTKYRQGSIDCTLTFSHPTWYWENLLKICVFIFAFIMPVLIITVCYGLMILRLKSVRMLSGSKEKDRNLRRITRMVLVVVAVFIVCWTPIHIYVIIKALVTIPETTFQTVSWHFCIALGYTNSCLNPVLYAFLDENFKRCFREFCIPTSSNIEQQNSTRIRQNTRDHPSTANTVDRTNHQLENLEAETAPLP
# Target sequence (P41143 whole entry, looked up): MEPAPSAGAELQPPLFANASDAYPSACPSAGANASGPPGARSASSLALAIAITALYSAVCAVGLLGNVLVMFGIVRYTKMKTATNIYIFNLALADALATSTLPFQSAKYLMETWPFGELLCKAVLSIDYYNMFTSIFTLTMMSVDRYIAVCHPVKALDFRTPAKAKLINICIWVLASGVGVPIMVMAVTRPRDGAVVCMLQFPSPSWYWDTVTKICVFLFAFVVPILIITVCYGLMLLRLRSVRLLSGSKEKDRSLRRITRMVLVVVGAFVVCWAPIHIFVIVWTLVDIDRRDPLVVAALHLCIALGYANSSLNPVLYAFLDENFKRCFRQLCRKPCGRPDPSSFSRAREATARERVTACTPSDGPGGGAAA
# OPRM1-OPRD1 inv – inverse agonist of human OPRM1-OPRD1 heterodimerization; actives 0.21% (n = 340,000); cell-based MOR-DOR heterodimer luminescence, inverse agonism; inhibition, % at 9.3 µM; P35372+P41143; in the data active = inhibition above about 22%, passing the limit was not always enough;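 also: 0% = cells with DMSO and 100% = wells without cells with DMSO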
# HTR5A ag ctr – activates human HTR5A in OPRM1-OPRD1 agonist counter-screen; activation, % at 9.3 µM; HTR5A agonist assay, luminescence, cell-based; AID 504692; actives 0.61% (n = 340,000); in the data active = activation mostly above about 9.5%, no sharp cut-off; inactive = mostly below about 7.6%;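 also: 0% = cells with vehicle only and 100% = reference agonist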
# MsrA inh – bovine MsrA inhibition. inhibition, % at 15.5 µM. purified bovine MsrA, absorbance read-out. AID 651718. actives 0.75% (n = 360,000); in the data active = inhibition above about 4.5%;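 also: 0% = vehicle wells with enzyme and 100% = reference inhibitor wells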
# HTR5A inv ag – counter-screen for OPRM1-OPRD1 inverse agonists: human HTR5A inverse agonism. HTR5A cell line, luminescence. P47898. actives 0.083% (n = 340,000). inhibition, % at 9.3 µM; in the data active = inhibition mostly above about 23%, no sharp cut-off; inactive = mostly below about 18%;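 also: 0% = cells with DMSO and 100% = no-cell wells with DMSO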
# bovine MsrA act – activators of bovine methionine sulfoxide reductase A; actives 0.3% (n = 360,000); AID 602163; purified bovine MsrA, absorbance read-out; activation, % at 10.6 µM; in the data active = activation above about 7.5%;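 also: 0% = vehicle and 100% = reference activator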
# MsrA activ conf – confirmation of bovine methionine sulfoxide reductase A activators; shares compounds with bovine MsrA act; purified bovine MsrA, absorbance read-out; activation, % at 10.6 µM; actives 12% (n = 1,000); AID 602270; in the data active = activation above about 4%;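 also: enzyme coupled to thioredoxin and thioredoxin reductase with NADPH; 0% = vehicle wells and 100% = reference activator wells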
# Active calls of the source: *; . = not tested or not shown.
SMILES,MOR-DOR ag,OPRM1-OPRD1 inv,HTR5A ag ctr,MsrA inh,HTR5A inv ag,bovine MsrA act,MsrA activ conf
N#CCCN(Cc1cccnc1)C(=O)Nc1ccc(Cl)c(Cl)c1,1,-6,3,1,-17,9.1*,-2
O=C(NC1CCCCCCC1)c1ccccc1O,2,-7,-2,1,-14,-6,.
Nc1nc(N)nc(-c2cccc(Br)c2)n1,-1,5,0,1,-2,-11,.
O=C(NN=Cc1ccc2c(c1)OCO2)c1ccccc1,-2,12,-2,4,8,-10,.
CC(C)CNc1ccc2c(c1)OC[C@H](C)NS2(=O)=O,.,.,.,0,.,.,.
CC(C)CN(CCCNC(=O)CC1Oc2ccccc2NC1=O)CC(C)C (stereo not given),1,-8,3,-1,-2,8.6*,0
Nc1cc(C2CCCC2)nn1-c1ccccc1,-2,11,-8,-1,-11,9.1*,-4
Cc1c(NC(=O)Cn2[nH]c(=O)c3ccccc3c2=O)c(=O)n(-c2ccccc2)n1C,-3,15,-2,0,23,23*,-1
CCC(CC)CN1CCC(CN2C(=S)NC[C@@H]2Cc2ccccc2)CC1,.,.,.,-1,.,.,.
Cn1c(SCc2cccc(Cl)c2)nc(C(F)(F)F)cc1=O,8,-41,-2,-1,-30,8.4*,-5
CCCOC1CCCN(C(=O)CCCn2nnnc2CN2CCOCC2)C1 (stereo not given),-2,12,-4,-1,-11,-6,.
COc1ccccc1NC(=O)COC(=O)c1ccc([N+](=O)[O-])s1,3,-15,-4,2,19,33*,18*
CCOC(=O)C(C)Oc1cccc2c(=O)n(CC(=O)Nc3cccc(OC)c3)ccc12 (stereo not given),-1,6,-1,1,-5,8.4*,-3
Cc1nnc(N/N=C/c2ccco2)n1N,6,-30,3,1,-9,16*,-2
CS(=O)(=O)c1cc([N+](=O)[O-])c(Sc2nc3ccccc3[nH]2)c([N+](=O)[O-])c1,8,-43,1,-1,-17,8.0*,10*
COc1ccc(CN(C(=O)c2ccco2)c2ccc(C)cc2)cc1OC,-3,15,2,1,10,7.9*,-2
CC(C)OC(=O)n1c(=S)oc2ccccc21,-1,4,-2,1,0,-1,.
Cc1ccc(NS(=O)(=O)c2cc(C(N)=O)ccc2C)cc1,-3,15,1,0,-1,-2,.
COC(=O)c1cc2c(c3c4cc(F)ccc4n(S(=O)(=O)c4ccccc4)c13)C(=O)N(Cc1ccc(C(F)(F)F)cc1)C2,.,.,.,1,.,.,.
CCN1C(=O)N[C@H]2C[C@H](C(=O)N3CCCC3)[C@H](C)[C@H](c3ccccc3)C[C@H]21,.,.,.,0,.,.,.
Cc1ccc(C(=O)Nc2nccc(C)n2)cc1,-3,14,3,-1,-9,8.7*,-1
COc1ccc(C2CC(=O)C(c3ccccc3C)=CN2Cc2ccccc2)cc1 (stereo not given),.,.,.,2,.,.,.
CC1(C)CC(=O)C=C(Nc2cccc(F)c2)C1,-6,26,3,3,-13,-4,.
S=C(NCCCN1CCOCC1)Nc1ccc(Cl)c(Cl)c1,2,-11,-4,-1,14,14*,-3
Cc1c(NC(=O)N2CCCCCC2)c(=O)n(-c2ccccc2)n1C,-2,10,4,2,-8,8.4*,-4
SMILES,MOR-DOR ag,OPRM1-OPRD1 inv,HTR5A ag ctr,MsrA inh,HTR5A inv ag,bovine MsrA act,MsrA activ conf
CCOC(=O)C1CCCN(C(=O)CCCn2nnnc2CN2CCOCC2)C1 (stereo not given),-2,11,1,0,-3,15*,0
c1ccc(SSc2ccccn2)nc1,0,-2,-4,.,-16,11*,7.5*
CC(C)OP(=O)(OC(C)C)C(C)NC(=O)Cc1ccccc1 (stereo not given),-2,10,1,0,-24,17*,0
COc1ccccc1C(=O)N/N=C/c1ccc2c(c1)OCO2,-1,8,1,5,-4,-5,.
Cc1[nH]c(-c2ccc(F)cc2)cc1C(=O)N1CCN(c2ccc(Cl)cc2)CC1,5,-29,8,-1,-32,8.3*,-1
C/C(=N/Nc1ccccc1C(=O)O)c1cccs1,-1,6,5,4,-39,16*,-3
CCCCS(=O)(=O)N1C2=NC(C(=O)OCC)=C(C(=O)OCC)C3N(Cc4ccc(Br)cc4)c4ccccc4[C@]23C[C@H]1C(=O)OC (stereo not given in full),.,.,.,2,.,.,.
COc1ccccc1C(=O)NC1CCCCN(C)C1=O (stereo not given),.,.,.,0,.,.,.
CCCc1nc2c(C)cc(Br)cn2c1Cc1ccccc1C(F)(F)F,.,.,.,2,.,-3,.
Cc1cccc(OC(=O)n2c(=S)oc3cc(Cl)ccc32)c1,1,-6,-2,0,6,9.8*,1
CC(Oc1ccccc1Cl)C(=O)N1CCOCC1 (stereo not given),-2,12,-3,0,7,11*,-2
CC(C)c1ccc(C(=O)CSc2ncn[nH]2)cc1,-2,11,1,-1,-7,14*,-2
Oc1ccccc1C=NC(N=Cc1ccccc1O)c1ccccc1O (stereo not given),.,.,.,1,.,.,.
CN(C)CCNC(=O)c1cccc(-c2cnc3c(NC=O)cc(-c4cc(F)c(F)c(F)c4)cn23)c1,.,.,.,0,.,8.0*,-1
CCC(C)(C)n1nnnc1C(c1ccc(C)cc1)N1CCN(Cc2ccc3c(c2)OCO3)CC1 (stereo not given),4,-23,5,0,-13,8.7*,-1
C=CC[C@H](CC(=O)N(CCO)Cc1ccccc1)C(=O)N[C@@H](COC(=O)[C@H](CC=C)CC(=O)OC(C)(C)C)Cc1c[nH]c2ccccc12,1,-3,-2,1,3,-5,.
COc1cccc(-c2nc(N3CCC(C)CC3)c3ccccc3n2)c1O,1,-7,-1,2,17,8.2*,-5
CC(C)(C)OC(=O)NCc1ccc(CNC(=O)c2[nH]cnc2C(=O)NC2CCN(C(=O)OC(C)(C)C)CC2)cc1,2,-12,10,.,-3,12*,2
CCOC(=O)c1[nH]c2ccc(OC)cc2c1NC(=O)/C=C/c1ccc2c(c1)OCO2,-1,6,8,-1,-21,-4,.
COc1cc(C(C)=O)ccc1OCC(O)CNCC1(N2CCCCC2)CCCCC1 (stereo not given),-3,13,-2,1,5,19*,0
